FBW7 activator: FBW7 E3 ligase activators, primary screen, biochemical, AlphaScreen, human; F-box/WD repeat-containing protein 7 (Homo sapiens), Q969H0; normalized activity (activation), % at 26.1 µM; AlphaScreen FBW7–phospho-cyclin E peptide binding, activator screen; 650,000 compounds, 0.13% hits; in the data active means normalized activity above about 1.9%;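 further: purified mutant Fbw7 with reduced substrate affinity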
Target sequence (Q969H0 whole entry, looked up): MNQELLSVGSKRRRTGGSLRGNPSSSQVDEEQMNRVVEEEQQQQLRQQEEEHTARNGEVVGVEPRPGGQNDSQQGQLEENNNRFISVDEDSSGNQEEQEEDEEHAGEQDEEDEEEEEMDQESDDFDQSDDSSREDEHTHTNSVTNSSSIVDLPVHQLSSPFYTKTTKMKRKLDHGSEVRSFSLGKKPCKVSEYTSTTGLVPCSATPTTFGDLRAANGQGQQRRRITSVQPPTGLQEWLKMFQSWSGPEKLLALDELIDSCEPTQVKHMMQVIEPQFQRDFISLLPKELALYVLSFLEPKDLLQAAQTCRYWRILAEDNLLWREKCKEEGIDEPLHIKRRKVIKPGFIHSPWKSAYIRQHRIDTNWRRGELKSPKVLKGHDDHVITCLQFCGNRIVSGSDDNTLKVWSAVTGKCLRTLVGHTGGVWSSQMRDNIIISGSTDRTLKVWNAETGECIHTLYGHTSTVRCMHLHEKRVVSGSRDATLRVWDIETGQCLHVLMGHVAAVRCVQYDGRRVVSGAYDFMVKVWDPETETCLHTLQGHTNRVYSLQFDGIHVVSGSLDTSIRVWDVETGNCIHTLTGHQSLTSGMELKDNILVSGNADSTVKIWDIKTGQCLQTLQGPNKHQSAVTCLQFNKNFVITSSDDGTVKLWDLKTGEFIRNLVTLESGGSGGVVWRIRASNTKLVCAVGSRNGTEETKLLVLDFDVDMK
TEAD-YAP inh: TEAD-YAP interaction inhibition, primary screen, TEAD-YAP interaction inhibitor project, luminescence, HEK-TIYL cells; 640,000 compounds, 1.4% hits; AID 1259422, 2018; inhibition, % at 9.12 µM; TEAD-Gal4/YAP UAS-luciferase luminescence; in the data active means inhibition above about 32%
MITF primary: MITF inhibitors, primary screen, biochemical, AlphaScreen, human | AID 1259374, 2018 | inhibition, % at 2.6 µM | AlphaScreen MITF homodimerization, bead proximity signal | Microphthalmia-associated transcription factor (Homo sapiens), O75030 | 650,000 compounds, 0.91% hits; in the data active means inhibition above about 50%
GPR151 ag: activators of human GPR151, primary screen, cell-based, PathHunter beta-arrestin, luminescence; 650,000 compounds, 1% hits; PathHunter beta-arrestin GPR151 cells; activation, % at 11.2 µM; in the data active means activation above about 4.9%
Hits are given with their value; - = inactive. Only some compounds are listed: those with a hit (about 3.5% of all), similar ones and a draw of the others.

SMILES	FBW7 activator	TEAD-YAP inh	MITF primary	GPR151 ag
O=C(c1cnc(N2CCCC2)nc1)N1CCCCC1	-	-	-	-
O=C(NC1CCCC1)c1cc(-c2ccc(O)cc2)on1	-	40	-	-
Cc1ccc(-n2c(SCC(N)=O)nc3sc4c(c3c2=O)CCCCC4)cc1	-	-	-	-
CSc1nc(N)n(CC(=O)Nc2ccc(N(C)C)cc2)n1	-	-	-	-
CCN1CCC(Oc2ccc(-c3ccc(COC)cc3)cc2)CC1	-	-	-	-
C/C(=N\N=C(N)N)c1ccc(N2CCOCC2)cc1	-	51.8	-	-
c1ccc(CC2CCN(c3ncnc4sccc34)CC2)cc1	-	33.6	-	-
CC(C(=O)Nc1ccc(Br)c(Cl)c1)N1C(=O)C2C3C=CC(C3)C2C1=O (configuration not stated)	-	-	-	-
CCCCOc1ccc(C(=O)Nc2ccc3c4c(cccc24)C(=O)N3CC)cc1	-	-	-	-
CCC(=O)N(/C=C1\Sc2ccccc2C1=O)c1ccccc1OC	-	83	-	-
CCOC(=O)c1ccc(NC(=O)c2ccc(C)c(S(=O)(=O)N3CCOCC3)c2)cc1	-	36.8	-	-
CC(C)(C)c1ccccc1Nc1ncnc2sccc12	-	-	-	-
CCOC(=O)C(C)Oc1ccc2c(=O)c(Oc3ccc(OC)cc3)coc2c1 (configuration not stated)	-	-	-	-
CCN(CC)CCNC(=O)c1ccc(Nc2cc(Nc3ccccc3C(=O)NC)c(C(F)(F)F)cn2)c(OC)c1	-	64	-	-
Cc1nc(C)c(C(=O)c2coc3ccc(O)cc23)o1	-	-	-	-
CCn1c(SCC(=O)NC(=O)Nc2ccc3c(c2)OCCO3)nnc1-c1cccs1	-	-	-	-
CCOC(=O)C1=CN(c2ccc(F)cc2)C=C(C(=O)OCC)C1c1cc(OC)c(OC)c(OC)c1	-	-	-	-
CN(C)CCOc1cc(-c2cn[nH]c2)ccc1NC(=O)C(O)c1ccc(F)cc1 (configuration not stated)	-	-	-	-
O=C(Cc1ccccc1)Nc1cccc(-c2cn3ccccc3n2)c1	-	-	-	-
COc1ccc(CCNc2cc(C)nc(N3CCOCC3)n2)cc1	-	-	-	-
CN1CCN(C(c2ccccn2)c2ccc3cccnc3c2O)CC1 (configuration not stated)	-	-	90	-
CCN(CC)c1cc(C)nc(Nc2ccc(NC(=O)C(C)C)cc2)n1	-	48	-	-
Cc1cc(NC(=O)CSc2nc3ccccc3c(=O)n2CCCN2CCCCC2)n[nH]1	-	84	-	-
CCCCN1/C(=C/c2cccc[n+]2C)Sc2cc(NC(C)=O)ccc21	-	-	-	-
C=CCc1cccc(/C=N/NC(=O)c2ccccc2OC)c1O	-	-	-	-
SMILES	FBW7 activator	TEAD-YAP inh	MITF primary	GPR151 ag
O=C(Nc1ccccc1C(=O)N/N=C/c1ccncc1)c1ccc([N+](=O)[O-])cc1	-	41	-	-
CCc1ccc2oc(-c3ccc(C)c(N)c3)nc2c1	-	43	-	-
COc1cccc(C2=Nn3c(nnc3-c3cccc(C)c3)SC2)c1	-	48.2	-	-
CC(C)CCNS(=O)(=O)c1ccc(Oc2ccc(S(=O)(=O)NCCC(C)C)cc2)cc1	-	33.2	-	-
O=S(=O)(c1ccc(Nc2nccc(-c3cncc(N4CCOCC4)c3)n2)cc1)N1CCOCC1	-	-	-	-
O=C(/C=C/Nc1ccc(Br)cc1F)c1ccco1	-	43	-	-
c1ccc2c(Nc3nccc(Nc4ccc(N5CCOCC5)cc4)n3)nccc2c1	-	62	-	-
Cc1cc(/C=C2\SC(=O)N(C)C2=O)c(C)n1-c1ccc(O)cc1	-	79	-	-
CCOC(=O)c1c(-c2ccc(OC)cc2)csc1NC(=O)/C(C#N)=C/c1ccc(C)o1	-	-	-	-
O=C(O)c1cccc(-c2ccc(/C=N/n3cnnc3)o2)c1	-	-	-	-
CC1CN2C(=O)Cc3c(S(=O)(=O)N4CCc5ccccc54)ccc(c32)S1 (configuration not stated)	-	-	-	-
Cc1cccc(-c2n[nH]c(=S)n2-c2ccccc2)c1	-	49	-	-
O=C(Cn1nnc(-c2ccccc2NC(=O)c2ccc(F)cc2)n1)NCc1cccs1	2.5	-	-	-
COC(=O)c1cc(S(=O)(=O)NCc2ccccc2Cl)c[nH]1	-	-	-	-
O=C(CSc1nc2ccccc2[nH]1)Nc1ccc(Cl)cc1O	-	35	-	-
CCOC(=O)C1=C(C)N=c2s/c(=C\c3cc(OC)c(O)cc3Br)c(=O)n2C1c1ccc(Cl)cc1 (configuration not stated)	-	-	-	-
CC(C)n1cnc2c(NCc3nc4ccccc4[nH]3)nc(N3CCCC3CO)nc21 (configuration not stated)	-	72	-	-
O=C1/C(=C/c2cccnc2)CCC/C1=C\c1cccnc1	-	87	-	-
c1ccc2[nH]c(CNc3nc(N4CCOCC4)nc4c3ncn4-c3ccsc3)nc2c1	-	88	-	-
CC12CCC(C(=O)Nc3ccc4c(c3)OCCO4)(CC1=O)C2(C)C (configuration not stated)	-	62	-	-
O=C(Nc1ccncc1)c1cccs1	-	-	-	-
COc1ccc(-c2cc(=O)c3c(O)cc(O)cc3o2)cc1O	-	-	-	-
O=C1NC(=S)S/C1=C\c1ccc(O)c(O)c1	-	-	55	-
C[C@@H]1CN(Cc2ccc3c(c2)CN(C(=O)CSc2ccccc2)CCO3)C[C@H](C)O1	-	-	-	-
CCc1ccc(-c2nc3cc(N)ccc3o2)cc1	-	65	-	-
SMILES	FBW7 activator	TEAD-YAP inh	MITF primary	GPR151 ag
O=C1c2ccccc2C(=O)N1CCOc1ccccc1F	-	-	-	-
CCOc1ccccc1NC(=O)CCc1c(C)[nH]c(=O)n(C)c1=O	-	-	-	-
C=CCNC(=O)/C=C/c1cccc([N+](=O)[O-])c1	-	-	-	-
CC1CCCN(C2=NC(=O)/C(=C\c3ccc(O)cc3)S2)C1 (configuration not stated)	-	61	-	-
CS(=O)(=O)Nc1cccc(-c2cnc3c(Nc4ccc5[nH]ccc5c4)nccn23)c1	-	90.0	-	-
Cc1ncn(-c2ccc(Nc3ncc4cccc(-n5ccnc5)c4n3)cc2)n1	5.7	38	-	-
Cc1cccc(C(=O)Nc2sc3c(c2C(=O)O)CCC3)c1	-	66	-	-
CCOC(=O)c1ccc(-n2sc3c(c2=S)-c2cc(C)ccc2NC3(C)C)cc1	-	-	76	-
Cc1nc(SCC(=O)Nc2ccc3ccccc3c2)c(C#N)c(C)c1Cl	-	-	-	-
COCCCNC(=O)/C(C#N)=C/c1cc(C)n(-c2sc3c(c2C#N)CCCC3)c1C	-	59	-	-

Screens deposited in PubChem BioAssay by The Scripps Research Institute Molecular Screening Center.
